GPT2 inh: inhibitors of human GPT2 alanine aminotransferase | Recombinant GPT2, coupled pyruvate oxidase/HRP Amplex Red fluorescence | Potency, µM (series often up to 57.7 µM), without a hit: at the top dose activity change, negative = inhibition, actives largely listed as inhibitors | actives 0.25% (n = 100,000) | AID 1671188; note: % is set by controls: 0 for no effect and ±100 for the full control effect; nearly all actives have a fitted effect of over 60% in size
Target sequence (Q8TD30 whole entry, looked up): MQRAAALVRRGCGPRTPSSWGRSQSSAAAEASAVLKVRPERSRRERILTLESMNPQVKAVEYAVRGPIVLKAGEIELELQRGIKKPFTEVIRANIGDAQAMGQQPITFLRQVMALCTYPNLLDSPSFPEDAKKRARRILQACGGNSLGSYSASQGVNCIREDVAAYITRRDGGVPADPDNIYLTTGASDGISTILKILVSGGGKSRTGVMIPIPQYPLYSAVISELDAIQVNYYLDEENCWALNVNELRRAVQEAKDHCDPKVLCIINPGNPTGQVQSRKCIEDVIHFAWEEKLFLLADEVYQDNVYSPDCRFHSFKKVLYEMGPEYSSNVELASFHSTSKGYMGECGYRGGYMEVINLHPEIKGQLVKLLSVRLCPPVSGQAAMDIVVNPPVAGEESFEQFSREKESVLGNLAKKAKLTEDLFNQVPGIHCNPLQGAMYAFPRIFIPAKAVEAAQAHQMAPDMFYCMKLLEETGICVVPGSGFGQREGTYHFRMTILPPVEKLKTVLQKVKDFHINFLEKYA
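Fluorescence read-out: pyruvate from GPT2 turnover coupled to pyruvate oxidase, HRP and Amplex Red (0.2mM ThPP, 0.2U/mL PO and HRP, 50uM Amplex final). Substrates 250uM a-KG, 2mM L-alanine; enzyme 10ng/uL; 30 min RT.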
HEK293 tox: kills HEK 293 cells; Potency, µM (top dose mostly 115 µM), for inactives: at the highest dose activity change, negative = cytotoxicity, usual class: inhibitors; HEK 293 viability, ATP luminescence (CellTiter-Glo), 48-72 h; actives 6.6% (n = 94,000); note: % is set by controls: 0 for no effect and ±100 for the full control effect; nearly all actives have a fitted effect of over 60% in size
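Cytotoxicity was scored by loss of ATP-coupled luminescence (CellTiter-Glo) in HEK 293 cells. Compound treatment ran 48 or 72 hr at 37 degree Celsius, 5% CO2, 95% humidity.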
hNpr1 antagonist: blocks ANP-stimulated signaling of human Npr1 receptor. HEK293 hNpr1 GloSensor cGMP, ANP-stimulated luminescence. Potency, µM (doses to about 46.3 µM), for the others: top-dose activity change, negative = inhibition, usual class: inhibitors. actives 1.6% (n = 76,000). AID 1347048; calls by dose curve; note: % is set by controls: 0 for no effect and ±100 for the full control effect; nearly all actives have a fitted effect of over 60% in size
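HEK293 cells stably expressing human Npr1 and cGMP GloSensor pGS-40F, loaded 2 h with 2% GloSensor reagent, given compound 30 min at room temperature. Luminescence read before and 20 min after 0.1 nM hNppA.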
FLuc inh-1: Photinus pyralis luciferase inhibition; Potency, µM (top dose mostly 115 µM), most hits filed as inhibitors; actives 2.5% (n = 76,000); P08659; purified P. pyralis luciferase, luminescence, biochemical; AID 1347043; note: % is set by controls: 0 for no effect and ±100 for the full control effect; nearly all actives have a fitted effect of over 65% in size
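Biochemical qHTS: compound (6-point titration) added to 10uM D-luciferin plus 10uM ATP in Tris acetate pH 7.5 buffer with Mg, Tween-20 and BSA, then purified enzyme at 10nM; light output imaged.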
3T3 cytotox: kills NIH 3T3 cells; NIH 3T3 viability, CellTiter-Glo ATP luminescence, 48-72 h; Potency, µM (titrated, usually from 96.7 µM), for the others: at the highest dose activity change, negative = cytotoxicity, actives largely listed as inhibitors; actives 4.3% (n = 94,000); AID 1345082; note: % is set by controls: 0 for no effect and ±100 for the full control effect; nearly all actives have a fitted effect of over 55% in size
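Viability of NIH 3T3 cells after 48 or 72 hr compound treatment at 37 °C was assessed by CellTiter-Glo, with luminescence imaged following a 10 min room-temperature step.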
FLuc SDR no ATP: binders stabilizing firefly luciferase, without ATP; actives 7.8% (n = 1,300); Potency, µM (titrated, usually from 32.7 µM), without a hit: top-dose activation (signal gain), actives largely listed as activators; shares compounds with FLuc inh-1; Purified FLuc-C-HiBiT, Nano-Glo HiBiT luminescence, no ATP; note: nearly all actives have a fitted effect of over 55% in size
FLuc SDR ATP: firefly luciferase binding stabilization, ATP added | shares compounds with FLuc inh-1 | purified FLuc-C-HiBiT + ATP, HiBiT complementation luminescence | Potency, µM (highest dose often 32.7 µM), for inactives: at the highest dose activation (gain of signal), actives largely listed as activators | actives 8.7% (n = 1,300) | AID 1963319;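 note: signal reports ligand binding via conformational change of the enzyme rather than luciferase catalysis; % of control where 0% means no effect; nearly all actives have a fitted effect of over 55% in size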
FLuc inh-2: firefly luciferase enzyme inhibition | shares compounds with FLuc inh-1 | purified FLuc-C-HiBiT enzyme, luciferin luminescence | Potency, µM (top dose mostly 32.7 µM), without a hit: at the highest dose activity change, negative = inhibition, most hits filed as inhibitors | actives 42% (n = 1,300); note: % is set by controls: 0 for no effect and ±100 for the full control effect; nearly all actives have a fitted effect of over 70% in size
The depositor's hits bear a star; i = inactive; ? = inconclusive; · = no result shown; [ ] = dose if it differs, or a comment. Only some compounds are listed: those with a hit (about 10% of all), similar ones and a draw of the others. Unless noted, calls come from the whole dose curve; as a rule, active = well fitted curve in the direction sought with a large enough effect; inconclusive = small, poorly fitted or top-dose-only effect, or another doubt; inactive = no such curve, though single readings can be large; an effect the other way counts as inactive or inconclusive. Potency is the fitted concentration of half-maximal effect.

SMILES	GPT2 inh	HEK293 tox	hNpr1 antagonist	FLuc inh-1	3T3 cytotox	FLuc SDR no ATP	FLuc SDR ATP	FLuc inh-2
CN1CCCC(CN(C)C(=O)c2cc(-c3cnn(CCO)c3)nc3ccccc23)C1 (stereo not given)	-3%	-27%	0%	i	2%	·	·	·
CCOC(=O)C1CCN(C(=O)C2COC3(CCCCC3)N2C(=O)c2cccc(Cl)c2)CC1 (stereo not given)	3%	-20%	5%	i	-20%	·	·	·
COc1ccc(CN2CCc3oc(C)c(C(=O)N4CCN(C(C)=O)CC4)c3C2)cc1	1%	-5%	-8%	i	-9%	·	·	·
O=C(Nc1cccc(-c2nc3ccccc3[nH]2)c1)c1ccccc1F	·	·	·	·	·	19%	11%	?
CCn1cc(-c2ccc(OC)cc2)cc1C(=O)O	-6%	?	-3%	25µM*	-23%	16%	14%	?
COCCNC(=O)c1nc2sccn2c1-c1ccc(C(F)(F)F)cc1	-15%	-27%	·	·	?	·	·	·
CCc1ccccc1NC(=O)Cn1c(N2CCOCC2)nc(COC)cc1=O	-1%	-8%	-1%	i	-14%	·	·	·
CCOc1ccccc1NC(=O)N1CCC2(CC1)CC(Cc1nc(-c3ccncc3)no1)CCO2 (stereo not given)	i	?	-25%	i	?	·	·	·
Fc1ccc(-c2cc3c(cn2)CN(Cc2ccncc2)CCN3)cc1Cl	-10%[88.5 µM]	56µM*	?	1.8µM*	?	25%[49.3 µM]	18%[49.3 µM]	18µM*
CCN(c1ncnc2c1cnn2-c1cccc(Cl)c1)C1CCCCC1	·	·	·	·	·	27%	?	5.6µM*
CC(C)CN1CCN(C(=O)c2ccc3c(c2)N(S(C)(=O)=O)CC3)CC1	i	-1%	2%	i	1%	·	·	·
CCC(C)NC(=O)N1CCc2ccc(S(=O)(=O)Nc3nn[nH]n3)cc2C1 (stereo not given)	i	4%	3%	i	i	·	·	·
CC(C)Cc1nc2nccc(-c3ccco3)n2n1	i	7%	2%	i	-2%	·	·	·
O=C(Nc1ccc(F)cc1)Nc1cccc(-c2ccc(N3CCOCC3)nn2)c1	i	?	?	0.89µM*	?	?	?	2µM*
CN(Cc1ccco1)C(=O)c1cccc2c1CCN2C(=O)Nc1ccccc1	2%	?	10µM*	1.3µM*	?	?	0.28µM*	0.2µM*
Cc1noc(C)c1S(=O)(=O)N1CC[C@@H]2C(=O)NCCCCCCN(Cc3ccncc3)[C@@H]2C1	i	i	4%	i	-7%	·	·	·
Cc1cc(C)cc(-c2ccc(CN3CCCC(NC(=O)C4CCCC4)C3)cc2)c1 (stereo not given)	-9%	-16%	·	·	-19%	·	·	·
Cc1ccc(-c2ccccc2CN2CCC(C(=O)NC3CCCC3)CC2)cc1Cl	·	-15%	·	·	-15%	·	·	·
Cc1cccc(CCNC(=O)c2sc3nc4n(c(=O)c3c2C)CCCC4)c1	·	·	·	·	·	11%	8%	-5%
Cc1cc(-c2cc3c(cn2)CN(Cc2ccccc2O)CCN3)ccn1	-5%[88.5 µM]	?	?	5.6µM*	?	21%[49.3 µM]	13%[49.3 µM]	?
CN(CCC(O)c1ccccc1)C(=O)c1coc(Cn2cnc3ccccc32)n1 (stereo not given)	1%	-19%	14%	i	-23%	·	·	·
O=C(c1cc(-c2ccccn2)n[nH]1)N1C[C@@H](CN2CCCCC2)[C@@H](CO)C1	-3%	i	5%	i	-5%	·	·	·
C[C@@H](NC(=O)C1=C[C@@H](NS(=O)(=O)c2cccc(C(F)(F)F)c2)[C@@H](O)[C@H](O)C1)C(N)=O	?	i	0%	i	4%	·	·	·
CC(=O)N[C@H]1C[C@@H](c2nc(-c3ccc4c(c3)OCO4)no2)N(C)C1	-7%[88.5 µM]	-14%[172 µM]	1%[70.6 µM]	i	-23%[174 µM]	·	·	·
O=C(Nc1cnc(-c2cccc(Cl)c2)nc1)c1nccc2ccccc12	i	?	-15%	i	?	·	·	·
SMILES	GPT2 inh	HEK293 tox	hNpr1 antagonist	FLuc inh-1	3T3 cytotox	FLuc SDR no ATP	FLuc SDR ATP	FLuc inh-2
Oc1ccccc1CN1CCNc2cc(-c3ccccc3)ncc2C1	4%[88.5 µM]	79µM*	-29%[70.6 µM]	2.5µM*	79µM*	?	14%[49.3 µM]	?
CCC(=O)N1CCc2c(C(=O)O)cccc21	2%	-8%	-5%	28µM*	-24%	9%	19%	-13%
FC(F)(F)c1cccc(Nc2ncc(-c3cccnc3)c3c2OCC3)c1	-3%[88.5 µM]	?	-16%[70.6 µM]	i	?	·	·	·
O=C(Cc1cccc(Cl)c1)NC1CCCN(c2ccc3nnc(C4CC4)n3n2)C1 (stereo not given)	·	-14%	·	·	-25%	·	·	·
O=C(CCc1ccccc1)N1CCC(Cc2nncn2-c2ccccc2)C1 (stereo not given)	i	-2%	-8%	i	-26%	·	·	·
O=C(NCC1CCOCC1)Nc1ccc(C(F)(F)F)cc1	-8%	-11%	5%	i	-8%	·	·	·
COc1ccccc1C(=O)Nc1onc2c1CCCC2	·	·	·	·	·	14%	?	9.9µM*
COc1ccc(-c2nc3cc(C)ccc3cc2CN2CCN(C)C(CCO)C2)cc1 (stereo not given)	?	?	-2%	i	-31%	·	·	·
C#CCCCn1cc(-c2cccc3c2N[C@H](C)CC(=O)N3)cn1	i	·	·	·	·	·	·	·
CC(C)(Oc1ccc(-c2nc3cc(Cl)ccc3s2)cc1)C(=O)O	i	·	·	·	·	?	?	8.8µM*
Cc1ccc(Cc2cn3cc(-c4ccccc4)nc3s2)cc1	·	·	·	·	·	?	?	0.44µM*
COc1ccc(-c2cc(N3CCCC(NC(=O)c4ccc5[nH]ccc5c4)C3)n[nH]2)cc1 (stereo not given)	?	?	-25%	4.5µM*	?	28%	16%	5µM*
Nc1ccc2nc(-c3ccc(O)cc3)sc2c1	·	·	·	·	·	3.9µM*	?	0.62µM*
COc1cccc(-c2noc(Nc3ccc4c(c3)OCCO4)n2)c1	?	?	5µM*	0.32µM*	-60%	?	?	1.6µM*
COc1ccc2nc([C@H]3CCN(Cc4ccccc4F)C3)[nH]c2c1	i	?	-3%[70.6 µM]	i	?	·	·	·
Fc1ccc(-n2ncc3c(N4CCCCCC4)ncnc32)cc1	·	·	·	·	·	?	?	1.2µM*

From PubChem BioAssay
